# Screens (PubChem)
# LASV entry inh: blocks Lassa virus binding to or entry into cells. Lassa virus pseudotype entry inhibition, cell reporter. actives 1.2% (n = 300,000). Potency, µM (highest dose often 37.9 µM), for inactives: at the top dose activity change, negative = inhibition, most hits filed as inhibitors. AID 540256; calls by dose curve; tested in HEK293 cells; further: nearly all actives have a fitted effect of over 50% in size
# VACV Venus inh: inhibitors of vaccinia virus (Venus reporter); Vaccinia virus Venus reporter expression, fluorescence; Potency, µM (titrated, usually from 36.5 µM), inactives show at the top dose activity change, negative = inhibition, actives largely listed as inhibitors; actives 0.46% (n = 330,000); AID 720580; calls by dose curve; tested in A549 cells; further: nearly all actives have a fitted effect of over 30% in size
# HCV inh: HCV inhibition; Potency, µM (highest dose often 41.8 µM), for inactives: top-dose activity change, negative = inhibition, usual class: inhibitors; AID 651820; actives 3.4% (n = 340,000); Huh7.5.1 HCVcc-Cre infection, luciferase reporter, 44 h; active means well fitted inhibition curve with a large enough effect; inconclusive means small, poorly fitted or top-dose-only effect, or another doubt; inactive means no such curve, though single readings can be large or run the other way
#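 Cells seeded at 1,000/well and cultured 4 h, then compounds added followed by HCVcc-Cre virus (~0.5 moi). After 44 h further culture, luciferase substrate was added, plates held 15 min at room temperature, and luminescence read for 15 sec.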
# MARV entry inh: Marburg virus entry inhibition. Marburg virus pseudotyped entry inhibition, cell reporter. AID 540276. actives 1.8% (n = 300,000). Potency, µM (top dose mostly 37.8 µM), for the others: at the highest dose activity change, negative = inhibition, most hits filed as inhibitors; calls by dose curve; tested in HEK293 cells
# VACV mCherry inh: inhibitors of vaccinia virus infection (mCherry reporter signal) | Potency, µM (top dose mostly 36.5 µM), inactives show at the top dose activity change, negative = inhibition, usual class: inhibitors | actives 0.63% (n = 310,000) | AID 720579 | Vaccinia virus mCherry reporter infection, fluorescence; calls by dose curve; tested in A549 cells; further: nearly all actives have a fitted effect of over 35% in size
# Active calls of the source: *; i = inactive; ? = inconclusive; · = no result shown; [ ] = dose if it differs, or a comment. In the library only some 4.6% were active in any assay of this set; here they are far more common. On the % scale 0 is the no-effect control and ±100 the full control effect; potency means the concentration at half of the fitted maximal effect.
SMILES,LASV entry inh,VACV Venus inh,HCV inh,MARV entry inh,VACV mCherry inh
CC1(C)Cc2nc3sc4c(SCC(=O)NCc5ccco5)ncnc4c3cc2CO1,?,?,14µM*,?,·
CCc1c(C)c2ccccc2[nH]c1=O,·,-17%,·,·,-1%
Cc1ccc(COc2ccc(-c3cc(C(F)(F)F)n4nc(C)cc4n3)cc2)cc1,20%[46.1 µM],-9%,·,4%[46.1 µM],-1%
Cc1cccc(CNC(=O)CN2CC(C)Sc3ccccc32)c1 (stereo not drawn),6%[46.1 µM],-2%,·,·,-2%
Cc1ccc(C)c(S(=O)(=O)N2CCCC2CNC(=O)C(=O)NCc2ccco2)c1 (stereo not drawn),0%[46.1 µM],-15%,0%,?,i
CC(C)CN(C)c1nc(N)c(C(=O)N=C(N)N)nc1Cl,·,·,·,7.1µM*,·
CCC(=O)NC(/C=C/c1ccccc1)c1cc([N+](=O)[O-])c2cccnc2c1O (stereo not drawn),·,·,0%,·,·
N/C(Cc1ccc(Cl)cc1)=N\OC(=O)c1ccc2ccccc2c1,?,-5%,32µM*,2.8µM*,-12%
CSc1ccccc1-n1nnnc1SCC(=O)Nc1ccccc1C,-12%,·,11µM*,-6%,·
Cc1ccc(NC(=O)Cc2ccc(Cl)c(Cl)c2)cc1S(=O)(=O)N(C)C,13µM*,-25%,?,?,-20%
COc1ccc(CC(N)c2csc(NC(=O)Nc3cccc(C(F)(F)F)c3)n2)cc1 (stereo not drawn),·,14µM*,·,·,?
Cc1cccc(-c2c3c(=O)n(C)c(=O)n(C)c3c3cnc4ccccc4n23)c1,-12%[46.1 µM],-3%,·,-2%[46.1 µM],-12%
Cc1ccc(SC[C@H](C)CN2CC[C@H](NC(=O)OCc3ccccc3)CCC2=O)cc1,·,-14%,-14%,·,i
COc1ccc(-n2nc(C(=O)NCC(=O)Nc3cc(C)ccc3OC)c3ccccc3c2=O)c(OC)c1,6.3µM*,0%,11%,2%[46.1 µM],-1%
CC(C)Oc1ccc(CNC(=O)c2ccc3c(c2)nc2n3CCCCC2)cc1,?,-11%,·,·,-9%
CCc1cccc(C)c1NC(=O)CN1CCN(S(=O)(=O)c2ccc(C(C)(C)C)cc2)CC1,-3%,-20%,2µM*,-24%[46.1 µM],?
CCc1cc(C(=O)OC)c(NC(=O)c2ccoc2C)s1,·,·,10µM*,·,·
CCN(CCCNC(=O)c1cc2c(-c3cccc(OC)c3)nn(C)c2s1)Cc1ccccc1,?,?,11µM*,?,-1%
COc1ccc(/C=C/C(=O)Nc2nc(-c3cccs3)ns2)cc1OC,3%[46.1 µM],-14%,·,-16%[46.1 µM],2%
O=C(NCCc1ccc(Cl)cc1)Nc1ccc(Cl)cc1,·,·,-2%,·,·
C[C@H](CO)N1C[C@H](C)[C@@H](CN(C)CC2CCCCC2)Oc2c(NC(=O)Cc3ccccc3)cccc2C1=O,·,10µM*,?,·,?
O=C(Nc1cccc(F)c1)c1ccc(-c2ccccc2)s1,16%[46.1 µM],-9%,·,?,-5%
COc1ccc(-n2c(-c3ccc(Br)cc3)c[n+]3c2CCC3)cc1,?,-3%,-7%,?,i
CCOC(=O)c1ccc(NC(=O)c2c(N3CCCC3=O)c3cc(OC)ccc3n2C)cc1,10%[46.1 µM],-1%,·,·,-6%
COc1ccc(Cl)cc1NC(=O)NCCN1CCNC1=O,?,-10%,12%,-17%,-13%
SMILES,LASV entry inh,VACV Venus inh,HCV inh,MARV entry inh,VACV mCherry inh
COc1cc2c(NC3CCN(C)CC3)nc(N3CCCN(C)CC3)nc2cc1OCCCN1CCCCC1,·,3.5µM*,·,·,4µM*
CCCCCCOc1ccc(/C(C)=N/NC2=NCCN2)cc1,·,·,11µM*,·,·
CC(=O)NC(c1ccc(Cl)cc1Cl)c1ccc2cccnc2c1O (stereo not drawn),·,·,5.6µM*,·,·
Cc1ccc(-n2nc3c(N4CCC(C(=O)NCCc5ccccc5)CC4)nnc(C)c3c2C)cc1,-9%[46.1 µM],11µM*,·,·,10µM*
Oc1ccccc1-c1cc(-c2ccccc2)no1,?,-8%,-19%,?,·
CC1CCc2nc3sc4c(c3c(N)c2C1)CCCC4 (stereo not drawn),-7%,?,?,?,i
Cc1cc(NC(=O)c2ccc3c(c2)OCCO3)ccc1NC(=O)c1cc2ccccc2o1,·,·,11µM*,·,·
CC(=O)Oc1ccc2c(c1)CC[C@@H]1[C@@H]2CC[C@]2(C)[C@@H](O)CC[C@@H]12,·,-9%,·,·,i
Nc1nc(-c2ccc3c(c2)OCCO3)cs1,7%,7.1µM*,?,-16%,-18%[1.46 µM]
COCCn1c(SCC(=O)Nc2ccc(C(N)=O)cc2)nc2c([nH]c3ccccc32)c1=O,1%[46.1 µM],-8%,-2%,3%[46.1 µM],-12%
COC(=O)C(CC(=O)c1ccc(Br)cc1)n1ccnc1 (stereo not drawn),·,-5%,1.3µM*,0%,-12%
COc1ccc(N2CCN(C(=O)c3ccc(NS(=O)(=O)c4ccccc4)cc3)CC2)cc1,4%,?,-18%,?,·
C=C1C(=O)[C@]23C[C@H]1CCC2[C@@]1(C)C(C[C@@H]3O)[C@](C)(C(=O)OC)CC[C@@H]1OC(C)=O (stereo partly drawn),·,1.8µM*,·,·,3.2µM*
O=C(Nc1sc2c(c1C(=O)O)CCC2)c1ccco1,8%,·,1%,-16%,·
COc1ccccc1NC(=O)COC(=O)c1c(C)nn(-c2ccccc2)c1C,·,·,14µM*,·,·
COc1ccc(-n2c(/C=C3/C(=O)Nc4ccccc43)nc3ccccc3c2=O)cc1,?,-6%,1%,?,i
CC(C)c1ccc(CN2CCC3(CCC(CNC(=O)c4ccn(C)n4)O3)CC2)cc1 (stereo not drawn),·,-14%,·,·,-21%
O=C(NCCc1ccccc1)c1cc2sccc2n1Cc1ccc(F)cc1,16%[46.1 µM],2%,·,13%[46.1 µM],-4%
O=C(C[n+]1cccc(C(=O)Nc2ccccc2)c1)c1ccc(Cl)cc1,·,-16%,·,·,-18%
N#Cc1ccc(S(=O)(=O)N2CCC(C(=O)N3CCN(Cc4ccc5c(c4)OCO5)CC3)CC2)cc1,·,·,10µM*,·,·
CCOC(=O)C1=C(O)/C(=C/c2cn(CC(=O)N3CCCC3)c3ccccc23)SC1=Nc1ccccc1,-10%,19%,11µM*,?,-12%
COC(=O)[C@@H]1C[C@@H](NC(=O)c2ccc(C(F)(F)F)cc2)CN1Cc1cccc(O)c1,·,1%,·,·,-2%
COc1ccc2sc3cccc(NCCN(C)C)c3c(=O)c2c1,·,-27%,·,·,3%
COc1ccc(-c2nc(N)nc(C)c2-c2ccc(Cl)cc2)c(O)c1,·,·,-22%,·,·
COc1ccc(S(=O)(=O)NCC(c2ccco2)S(=O)(=O)c2ccc(C)cc2)cc1C (stereo not drawn),?,-14%,·,·,-16%
COc1ccccc1N=Nc1ccc(O)c2ncccc12,·,?,2.2µM*,·,?
CCOC(=O)c1cc(NC(=O)c2ccc(C)cc2)c(=O)n2c1oc1ccccc12,8%[46.1 µM],-2%,·,-4%[46.1 µM],-2%
Cc1[nH]c2ccc(C(=O)OC(C)C(=O)N(C)c3ccccc3)cc2c1C (stereo not drawn),5µM*,?,?,14%,?
